From PubChem BioAssay AID1159580 (chemical genetic matrix, 2015)
In all, about 5,500 compounds went through this assay and about 2,000 (36%) were called active. Roughly 18% stayed inconclusive and do not appear here. Rule as the data show it: active = normalized growth mostly below about 0.91 (no sharp cut-off); inconclusive = no clear call, values can overlap the other calls; inactive = mostly above about 0.92. The list shows a part of the results.

Test: chemical genetic growth profiling, strain panel (AID 1159580);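 also: tested at 20 µM; growth read once vehicle control cultures reached saturation at 30 °C; 1 = growth at the plate median or of vehicle wells; lower values mean less growth of the strain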
Conditions: S. cerevisiae deletion strains, growth OD

Measured: normalized growth

CC(=O)O[C@H]1CC[C@]2(C)C3CC(=O)[C@]4(C)C(C(C)=O)=CCC4C3CC[C@H]2C1 (stereo partly drawn)
active: locus YDR392W, strain spt3, stronger effect = lower value 0.628
inactive: locus YAL021C, strain ccr4, stronger effect = lower value 1 | locus YAL026C, strain drs2, stronger effect = lower value 0.997 | locus YAL030W, strain snc1, stronger effect = lower value 1 | locus YBL061C, strain skt5, stronger effect = lower value 0.994 | locus YBR009C, strain hhf1, stronger effect = lower value 0.996 | locus YBR021W, strain FUR4, stronger effect = lower value 1 | locus YBR023C, strain chs3, stronger effect = lower value 0.995 | locus YBR171W, strain sec66, stronger effect = lower value 0.995 | locus YBR229C, strain ROT2, stronger effect = lower value 0.997 | locus YBR231C, strain swc5, stronger effect = lower value 1 | locus YBR279W, strain paf1, stronger effect = lower value 0.996 | locus YCL011C, strain gbp2, stronger effect = lower value 0.984 | locus YCL016C, strain dcc1, stronger effect = lower value 0.992 | locus YCL029C, strain bik1, stronger effect = lower value 0.987 | locus YCL061C, strain MRC1, stronger effect = lower value 0.994 | locus YCL069W, strain vba3, stronger effect = lower value 0.992 | locus YCR088W, strain abp1, stronger effect = lower value 0.987 | locus YDL005C, strain med2, stronger effect = lower value 0.984 | locus YDL035C, strain GPR1, stronger effect = lower value 0.956 | locus YDL040C, strain nat1, stronger effect = lower value 0.993 | locus YDL074C, strain BRE1, stronger effect = lower value 0.967 | locus YDL101C, strain DUN1, stronger effect = lower value 1 | locus YDL185W, strain tfp1, stronger effect = lower value 1.02 | locus YDL192W, strain arf1, stronger effect = lower value 0.978 | locus YDR001C, strain nth1, stronger effect = lower value 0.994 | locus YDR069C, strain doa4, stronger effect = lower value 1.02 | locus YDR101C, strain arx1, stronger effect = lower value 0.988 | locus YDR137W, strain rgp1, stronger effect = lower value 0.924 | locus YDR159W, strain sac3, stronger effect = lower value 0.921 | locus YDR162C, strain NBP2, stronger effect = lower value 0.987 | locus YDR195W, strain ref2 1 | locus YDR297W, strain sur2, stronger effect = lower value 0.998 | locus YDR318W, strain mcm21, stronger effect = lower value 0.988 | locus YDR334W, strain swr1, stronger effect = lower value 1.01 | locus YDR335W, strain msn5, stronger effect = lower value 1 | locus YDR388W, stronger effect = lower value 0.998 | locus YDR502C, strain sam2, stronger effect = lower value 0.978 | locus YEL003W, strain gim4, stronger effect = lower value 0.996 | locus YEL037C, strain rad23, stronger effect = lower value 1.01 | locus YEL061C, strain CIN8 (second series), stronger effect = lower value 1 | locus YEL061C, strain CIN8, stronger effect = lower value 0.993 | locus YER015W, strain faa2, stronger effect = lower value 1 | locus YER016W, strain bim1, stronger effect = lower value 0.994 | locus YER110C, stronger effect = lower value 1.01 | locus YER111C, strain swi4, stronger effect = lower value 1.01 | locus YER155C, strain BEM2 (second series), stronger effect = lower value 0.963 | locus YER155C, strain BEM2, stronger effect = lower value 0.983 | locus YER167W, strain BCK2, stronger effect = lower value 0.982 | locus YFR010W, strain ubp6, stronger effect = lower value 1 | locus YGL078C, strain dbp3, stronger effect = lower value 1.01 | locus YGL086W, strain mad1, stronger effect = lower value 0.968 | locus YGL167C, strain pmr1, stronger effect = lower value 0.985 | locus YGL173C, strain kem1, stronger effect = lower value 0.995 | locus YGL227W, strain vid30, stronger effect = lower value 0.996 | locus YGL240W, strain doc1, stronger effect = lower value 1.01 | locus YGL248W, strain PDE1, stronger effect = lower value 0.99 | locus YGL253W, strain hxk2, stronger effect = lower value 0.982 | locus YGR078C, strain PAC10, stronger effect = lower value 0.983 | locus YGR135W, strain pre9, stronger effect = lower value 1.01 | locus YGR229C, strain SMI1, stronger effect = lower value 0.995 | locus YGR252W, strain gcn5, stronger effect = lower value 1.05 | locus YHR013C, strain ard1, stronger effect = lower value 0.934 | locus YHR027C, strain rpn1, stronger effect = lower value 0.988 | locus YHR079C, strain IRE1 (second series), stronger effect = lower value 0.997 | locus YHR094C, strain hxt1, stronger effect = lower value 1 | locus YHR129C, strain ARP1, stronger effect = lower value 0.982 | locus YHR142W, strain chs7, stronger effect = lower value 0.972 | locus YHR200W, strain rpn10, stronger effect = lower value 1.01 | locus YIL066C, strain RNR3, stronger effect = lower value 0.98 | locus YIL073C, strain SPO22, stronger effect = lower value 1.03 | locus YIL125W, strain kgd1, stronger effect = lower value 0.989 | locus YIR030C, strain dcg1, stronger effect = lower value 0.998 | locus YJL092W, strain hpr5, stronger effect = lower value 0.988 | locus YJL095W, strain BCK1 (second series), stronger effect = lower value 0.997 | locus YJL095W, strain BCK1, stronger effect = lower value 1.02 | locus YJL115W, strain asf1, stronger effect = lower value 1 | locus YJL129C, strain trk1, stronger effect = lower value 1.01 | locus YJL134W, strain LCB3, stronger effect = lower value 0.988 | locus YJL154C, strain vps35, stronger effect = lower value 1 | locus YJL164C, strain tpk1, stronger effect = lower value 0.988 | locus YJL166W, strain qcr8, stronger effect = lower value 0.991 | locus YJL168C, strain set2, stronger effect = lower value 0.995
